Screens deposited in PubChem by several laboratories.
This is a sample that favours compounds with a hit; in the whole collection about 2.6% have one here.
Shn3 inh set2 – Schnurri-3 reporter inhibition in Clone20 osteoblasts | inhibition, % at 12.5 µM | Clone20 osteoblast Shn3 3'UTR firefly luciferase, 24 h | AID 588674 | 0.52% of 360,000 active;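 active means mean inhibition of at least 75% with every replicate also reaching 75%; inconclusive means mean inhibition at least 75% but some replicate below; inactive means mean inhibition below 75%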;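 further: 0% = median of neutral control wells and 100% = pilot-screen positive control compound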
Peg3 prom inh-1 – inhibitors of Peg3 promoter. 1.7% of 360,000 active. HeLa PEG-Prom luciferase reporter, luminescence, overnight. inhibition, % at 20 µM;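 active means inhibition of at least 50% at 20 µM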
CF NFkB block – inhibitors of cystic fibrosis induced NF-kB. KKLEB NF-kB-GFP reporter, PAF-induced, GFP fluorescence overnight. inhibition, % at 5 µM. 0.86% of 360,000 active. AID 588850;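 active means at least 50% inhibition at 5 µM, scaled per plate between neutral and stimulator controls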;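 further: PAF is a Pseudomonas aeruginosa culture filtrate used as stimulus; plate controls were PAF-stimulated DMSO wells for no effect and unstimulated DMSO wells for full effect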
KKLEB tox – reduces viability of KKLEB cystic fibrosis airway cells; KKLEB CF airway cells viability, ATPlite luminescence, overnight; hits give low values; cells stimulated with P. aeruginosa culture filtrate; activity change (cytotoxicity), % at 5 µM; 0.36% of 360,000 active; AID 602141;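 active means corrected activity change at or below -50% at 5 µM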
HIF-2a inh – HIF-2a inhibition. 786-0 RCC cells HIF-2a reporter, luciferase luminescence, overnight. inhibition, % at 18.8 µM. 0.72% of 360,000 active;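 active means inhibition of the luminescence signal of 40% or more relative to plate controls, in a single-dose primary screen at 18.75 µM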
Peg3 prom inh-2 – Peg3 promoter inhibition confirmation | HeLa PEG-Prom luciferase reporter, luminescence, overnight | AID 602417 | shares compounds with Peg3 prom inh-1 | 84% of 1,300 active | inhibition, % at 20 µM;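 active means at 20 µM dose, 40% or more inhibition averaged across four replicates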
* hit, by the source's call; u = inconclusive; x = no result shown.

SMILES	Shn3 inh set2	Peg3 prom inh-1	CF NFkB block	KKLEB tox	HIF-2a inh	Peg3 prom inh-2
CN1CCN(c2ccc(NC(=O)N3CCc4ccccc43)cc2)CC1	46	58*	6	-20	27	51*
COc1ccc(-c2cc(C(=O)Nc3ccccc3N3CCOCC3)c3ccccc3n2)cc1OC	21	58*	18	-11	-4	62*
Cc1nc(C)c(-c2csc(Nc3ccccn3)n2)s1	-73	-161	8	6	-224	x
CCc1ccccc1OCC(=O)Nc1ccc(N2CCCC2)cc1C	12	17	-46	2	1	x
Cc1ccc2c(c1)N(C(=O)CCC(=O)NC1CCN(Cc3ccccc3)CC1)CC(C)O2 (stereo unspecified)	-14	5	-31	13	-2	x
O=C(Cn1ncc(N2CCOCC2)c(Cl)c1=O)c1ccc(Cl)cc1	0	-40	9	-5	-45	x
O=C(/C=C/c1ccc(OCCCF)cc1)N1CCOCC1	-53	-146	0	7	-163	x
COCOCCn1cc(CN2CCS(=O)(=O)N(Cc3ccc(-c4ccc(Cl)c(Cl)c4)cc3)C(C(C)C)C2=O)nn1 (stereo unspecified)	91*	61*	8	-7	-50	46*
Cc1ccc(C(=O)N/N=C/c2c(O)ccc3ccccc23)cn1	94*	45	12	2	-34	x
CC1CCC(C(C)C)C(OC(=O)CSc2nccc(=O)[nH]2)C1 (stereo unspecified)	-19	2	10	5	5	x
Cc1ccc(-n2nc3c(N4CCC(C(=O)NCCc5cccs5)CC4)nnc(C)c3c2C)cc1	53	60*	33	-14	8	37
CCCCCCCCNc1ncnc2[nH]ncc12	77	-28	-3	-8	-31	x
CCN(CC)c1ccc(NC(=O)Cn2c(C(C)NC(=O)c3ccccc3)nc3ccccc32)cc1 (stereo unspecified)	7	78*	-2	-5	-3	10
COc1cc(/C=C/c2ccc3cccc(O)c3n2)cc(Br)c1OC	0	-175	12	8	-215	x
CCOC(=O)c1ccc2ncc(C(=O)OCC)c(NCCN(C)C)c2c1	-35	55*	-22	-10	0	55*
O=C1/C(=C\c2ccccc2)SC(=S)N1CCC(=O)N1CCCCC1CCO (stereo unspecified)	-74	16	3	15	2	x
CCCCN(C)CCNC(=S)Nc1ccc2nc(N3CCN(CC)CC3)cc(C)c2c1	-9	63*	-13	-8	16	x
O=C(NCCc1c[nH]c2ccccc12)c1cnccn1	3	-72	-6	1	-81	x
COC(=O)c1cc(=O)n(CCc2ccccc2F)c(=Nc2ccc(F)c(Cl)c2)s1	80	91*	36	-28	91*	x
COc1ccc(C(N)c2csc(Nc3ccc(C(F)(F)F)cn3)n2)cc1 (stereo unspecified)	13	20	29	-12	13	x
O=C(CCc1ccccc1)NC(NC(=S)Nc1ccc(Br)cc1)C(Cl)(Cl)Cl (stereo unspecified)	10	53*	16	9	15	38
CCCNC(=O)C1(C)CCCN(C(=O)c2ccccc2OC)C1 (stereo unspecified)	1	-7	14	-13	-1	x
CCOC(=O)C1=C(c2ccccc2)NC(N)=NC1c1ccc(OCc2ccc(Cl)cc2)c(OC)c1 (stereo unspecified)	0	110*	3	3	4	x
O=C(c1ccco1)N1CCN(C(c2ccccc2Cl)c2nnnn2Cc2ccco2)CC1 (stereo unspecified)	-59	39	1	7	-1	x
OC(c1ccccc1)(c1ccccc1)C1CCN(CCCOc2cccc(OC(F)(F)F)c2)CC1	x	x	x	x	11	x
SMILES	Shn3 inh set2	Peg3 prom inh-1	CF NFkB block	KKLEB tox	HIF-2a inh	Peg3 prom inh-2
O=C(c1cc(-c2cccs2)nn1-c1ccccc1)N1CCN(S(=O)(=O)c2ccccc2)CC1	21	57*	21	-20	6	57*
COc1cc2c(cc1OC)CN(c1nc(-c3cccnc3)nc3ccccc13)CC2	-1	65*	6	8	-23	71*
COc1ccc(OC)c(-c2csc(NC(=O)Cn3[nH]c(=O)c4ccccc4c3=O)n2)c1	3	55*	-26	4	0	28
COC(=O)[C@@]1(Cc2ccc(F)cc2)[C@H]2c3cc(C(=O)N4CCCC4)n(C)c3C[C@H]2CN1C(=O)c1ccccc1	x	x	x	x	7	x
COC(=O)CSC1=NS(=O)(=O)c2ccccc21	-4	74*	7	2	-21	80*
CC(C)CC(=NNC(=O)c1ccncc1)c1cc(Cl)ccc1O	85*	64*	34	-8	14	73*
COc1cc(NC(=O)COC(=O)CO/N=C(\C)c2ccc3c(c2)OCO3)cc(OC)c1OC	3	-11	-5	4	-6	x
